In PubChem BioAssay (NCI):
This is part of a sample that, as a whole, favours compounds with a hit. Of some 83,000 tested, about 20% had one in any assay.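 Plates (96-well) were seeded with cells, treated with compound at one concentration, and incubated for 48 hours before percent growth was determined.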 A number with no mark means an inactive call. The source made the active and inactive calls. The calls were made as follows: active = growth percent below 10; inactive = the rest.

How the values were obtained:
Experiment in all cases: NCI-60 one-dose screen, 48 h (100 = growth as untreated, 0 = no growth, -100 = all killed)
Settings in all cases: 10 µM unless noted
[1] = system: SR leukemia
[2] = system: RPMI-8226 leukemia
[3] = system: OVCAR-8 ovarian
[4] = system: OVCAR-5 ovarian
[5] = system: OVCAR-4 ovarian
[6] = system: SK-OV-3 ovarian
[7] = system: OVCAR-3 ovarian
[8] = system: HS 578T breast
[9] = system: NCI/ADR-RES ovarian
[10] = system: T-47D breast
[11] = system: BT-549 breast
[12] = system: MDA-MB-435 melanoma
[13] = system: SW-620 colon
[14] = system: MCF7 breast
[15] = system: HCT-116 colon
[16] = system: HCC-2998 colon
[17] = system: KM12 colon

CC(C)N(Cc1ccccc1)c1c(S)ssc1=S
growth [1]: 2.98% (active)
growth [2]: -65.4% (active)
growth [3]: 14.7%
growth [4]: 14.1%
growth [5]: -2.68% (active)
growth [6]: 11.7%
growth [7]: 28.1%
growth [8]: 6.03% (active)
growth [9]: 15.9%
growth [10]: 18.2%
growth [11]: -4.86% (active)
growth [12]: 11.8%
growth [13]: 9.47% (active)
growth [14]: 3.04% (active)
growth [15]: 5.93% (active)
growth [16]: 24.8%
growth [17]: 11.5%

Cn1c(=O)c2[nH]c(=S)n(Cc3ccccc3)c2n(C)c1=O
growth [1]: 91.4%
growth [2]: 119%
growth [3]: 111%
growth [4]: 105%
growth [5]: 98.9%
growth [6]: 107%
growth [7]: 104%
growth [8]: 101%
growth [9]: 99.2%
growth [10]: 98.8%
growth [11]: 106%
growth [12]: 119%
growth [13]: 100%
growth [14]: 101%
growth [15]: 98.2%
growth [17]: 109%

COC(=O)C1=CCC(n2cnc3c(N)ncnc32)O1 (stereo not given)
growth [1]: 102%
growth [2]: 118%
growth [3]: 96.3%
growth [4]: 109%
growth [5]: 106%
growth [6]: 108%
growth [7]: 106%
growth [8]: 110%
growth [9]: 95.4%
growth [10]: 102%
growth [11]: 114%
growth [12]: 102%
growth [13]: 106%
growth [14]: 120%
growth [15]: 98.6%
growth [16]: 106%
growth [17]: 100%

O=C(/C=C(\Nc1ccccc1)c1ccccc1)c1cn(-c2ccc([N+](=O)[O-])cc2)nn1
growth [1]: 69.4%
growth [2]: 84%
growth [3]: 53.5%
growth [4]: 116%
growth [5]: 87.9%
growth [6]: 106%
growth [7]: 112%
growth [8]: 63%
growth [9]: 111%
growth [10]: 96.4%
growth [11]: 110%
growth [12]: 102%
growth [13]: 93.2%
growth [14]: 103%
growth [15]: 92.1%
growth [16]: 103%
growth [17]: 110%

Cc1ccc2c(c1)C(=O)/C(=C\Nc1ccc(C(N)=O)cc1)C(O)O2 (stereo not given)
growth [1]: 97.1%
growth [2]: 46.5%
growth [3]: 97.1%
growth [4]: 110%
growth [5]: 101%
growth [6]: 107%
growth [7]: 84.6%
growth [8]: 97.4%
growth [9]: 110%
growth [10]: 73.9%
growth [11]: 82.4%
growth [12]: 98.4%
growth [13]: 93.2%
growth [14]: 96.6%
growth [15]: 93.5%
growth [16]: 134%
growth [17]: 88.2%

Cc1cc2ccccn2c1C(=O)c1ccc(C(=O)c2ccccc2)cc1
growth [1]: -3.06% (active)
growth [2]: 82.1%
growth [3]: 87.9%
growth [4]: 87.8%
growth [5]: 81.4%
growth [6]: 111%
growth [7]: 96%
growth [8]: 86%
growth [9]: 72%
growth [10]: 77.3%
growth [11]: 92.5%
growth [12]: 91.3%
growth [13]: 84.2%
growth [14]: 96.5%
growth [15]: 88.7%
growth [16]: 83.8%
growth [17]: 113%

CC(=O)Nc1ccc(C(=O)COc2cccc(/C=C3\CCc4ccccc4C3=O)c2)cc1
growth [1]: 52.4%
growth [2]: 19.6%
growth [3]: 88.4%
growth [4]: 104%
growth [5]: 83.4%
growth [6]: 95.5%
growth [7]: 238%
growth [8]: 99.7%
growth [9]: 83%
growth [10]: 67.9%
growth [11]: 66%
growth [12]: 85.8%
growth [13]: 47%
growth [14]: 19.6%
growth [15]: 81%
growth [16]: 93.7%
growth [17]: 91%

CCOC(=O)c1sc(NC(=O)COc2cccc(/C=C3\CCc4cc(OC)ccc4C3=O)c2)nc1C
growth [1]: -19.4% (active)
growth [2]: 12.6%
growth [3]: 73%
growth [4]: 98%
growth [5]: 73.2%
growth [6]: 99%
growth [7]: 38.2%
growth [8]: 91.7%
growth [9]: 47.7%
growth [10]: 84.8%
growth [11]: -23.3% (active)
growth [12]: 8.01% (active)
growth [13]: 36.4%
growth [14]: 18.9%
growth [15]: 46.5%
growth [16]: 32.3%
growth [17]: 34.7%
